{"source": "paper PMC4336329", "about": "(PLoS ONE, 2015)", "note": "Out of some 310,000 compounds screened, about 14,000 (4.5%) showed an effect of 50% or more. Effects have a minus sign here. The full list was thinned out, with strong results kept by preference.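 Also: peak tail current of the secondary pulse compared with the same well before compound.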", "data": [{"target": "human ether-à-go-go-related gene (hERG) potassium channel (human, UniProt Q12809)", "sequence (Q12809 whole entry, looked up)": "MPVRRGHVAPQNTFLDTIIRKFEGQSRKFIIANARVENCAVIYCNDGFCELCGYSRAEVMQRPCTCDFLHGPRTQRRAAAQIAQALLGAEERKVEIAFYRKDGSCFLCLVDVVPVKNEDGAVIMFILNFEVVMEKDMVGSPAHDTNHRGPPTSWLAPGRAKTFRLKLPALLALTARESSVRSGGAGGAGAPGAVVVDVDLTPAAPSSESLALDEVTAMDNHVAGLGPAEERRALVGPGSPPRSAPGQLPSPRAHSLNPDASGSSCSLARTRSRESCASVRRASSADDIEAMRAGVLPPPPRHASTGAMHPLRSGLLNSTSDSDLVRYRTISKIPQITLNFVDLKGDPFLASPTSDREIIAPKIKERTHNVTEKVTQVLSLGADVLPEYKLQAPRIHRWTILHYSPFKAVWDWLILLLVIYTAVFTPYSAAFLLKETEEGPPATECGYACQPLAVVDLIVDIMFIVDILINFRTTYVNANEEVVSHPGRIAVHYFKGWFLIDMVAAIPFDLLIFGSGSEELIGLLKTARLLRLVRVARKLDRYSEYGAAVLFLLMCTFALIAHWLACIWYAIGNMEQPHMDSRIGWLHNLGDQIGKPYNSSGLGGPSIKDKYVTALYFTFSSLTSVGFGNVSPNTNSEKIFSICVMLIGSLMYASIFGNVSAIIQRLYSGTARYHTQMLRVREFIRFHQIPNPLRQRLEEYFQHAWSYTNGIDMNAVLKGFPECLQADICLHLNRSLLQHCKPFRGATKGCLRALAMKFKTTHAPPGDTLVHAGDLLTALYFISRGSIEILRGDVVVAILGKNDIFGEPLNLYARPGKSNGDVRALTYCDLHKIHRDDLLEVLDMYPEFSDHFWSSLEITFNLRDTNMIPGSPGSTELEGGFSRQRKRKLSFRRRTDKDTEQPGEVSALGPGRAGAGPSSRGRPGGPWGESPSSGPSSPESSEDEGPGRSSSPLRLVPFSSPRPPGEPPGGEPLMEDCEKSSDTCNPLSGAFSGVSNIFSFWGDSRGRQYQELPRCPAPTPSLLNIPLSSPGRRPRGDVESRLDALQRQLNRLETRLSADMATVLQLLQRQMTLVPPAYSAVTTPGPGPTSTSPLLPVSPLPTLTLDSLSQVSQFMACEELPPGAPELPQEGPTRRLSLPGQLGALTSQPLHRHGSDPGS", "assay": "primary screen, population patch clamp on CHO cells stably expressing hERG; higher = less effect of the substance", "units": {"hERG current change (%, negative = inhibition) at 10uM": "%"}, "values": [{"smiles": "Cc1nn(C)c(C)c1CNC(=O)Nc1ccc2c(c1)OCO2", "hERG current change (%, negative = inhibition) at 10uM": 12}, {"smiles": "Br.COC(=O)c1ccc(CN2CCSC2=N)cc1", "hERG current change (%, negative = inhibition) at 10uM": 6.85}, {"smiles": "Cl.O[C@@H](c1cc(C(F)(F)F)nc2c(C(F)(F)F)cccc12)[C@H]1CCCCN1", "hERG current change (%, negative = inhibition) at 10uM": 6.31}, {"smiles": "CCN1C(=O)C(=O)N(Cc2ccc(OC)c(F)c2)C1=O", "hERG current change (%, negative = inhibition) at 10uM": 15.1}, {"smiles": "O=C(CCC(=O)Nc1ccccc1)N/N=C/c1ccc2c(c1)OCO2", "hERG current change (%, negative = inhibition) at 10uM": 28.7}, {"smiles": "CCCc1nnc(SCC(=O)N2CCCC2)n1Cc1ccco1", "hERG current change (%, negative = inhibition) at 10uM": 1.2}, {"smiles": "O=C(C[n+]1ccccc1)c1ccc(Cl)cc1.[I-]", "hERG current change (%, negative = inhibition) at 10uM": 10}, {"smiles": "CN(CC(=O)NCCCc1ccccc1)S(=O)(=O)c1ccc(Br)cc1", "hERG current change (%, negative = inhibition) at 10uM": -7.88}, {"smiles": "O=C(O)CCc1nc2cc(Cl)ccc2n(Cc2ccccc2)c1=O", "hERG current change (%, negative = inhibition) at 10uM": 22.2}, {"smiles": "O=C(NC1CCCCC1)c1cc([N+](=O)[O-])ccc1N1CCOCC1", "hERG current change (%, negative = inhibition) at 10uM": -13.8}, {"smiles": "CC1Cc2ccccc2N1S(=O)(=O)c1cccc(C(=O)Nc2cccnc2)c1", "note": "(stereo not drawn)", "hERG current change (%, negative = inhibition) at 10uM": -60.2}, {"smiles": "Cc1cccc(-c2noc(-c3ccc(F)cc3)n2)c1", "hERG current change (%, negative = inhibition) at 10uM": 15.1}, {"smiles": "Cc1cc2nc(C)n(CCCNC(=O)Nc3ccc(C#N)cc3)c2cc1C", "hERG current change (%, negative = inhibition) at 10uM": -34}, {"smiles": "CCCc1cc(Nc2cccc(OCC)c2)n2ncnc2n1", "hERG current change (%, negative = inhibition) at 10uM": -68}, {"smiles": "Cc1ccc(-c2c[n+](CC(=O)N3c4ccccc4Sc4ccccc43)c3n2CCC3)cc1.[Cl-]", "hERG current change (%, negative = inhibition) at 10uM": -49.1}, {"smiles": "Cc1cc(C)n2nc(C(=O)OCC(=O)Nc3ccc4c(c3)OC(F)(F)O4)nc2n1", "hERG current change (%, negative = inhibition) at 10uM": -63.8}, {"smiles": "CCN(CC)C(=O)C1CCC(CNS(=O)(=O)c2cccc3nsnc23)CC1", "note": "(stereo not drawn)", "hERG current change (%, negative = inhibition) at 10uM": 2.47}, {"smiles": "O=C(Nc1ccc2ccccc2c1)N1CCCN(CCOc2ccccc2)CC1", "hERG current change (%, negative = inhibition) at 10uM": -66}, {"smiles": "COc1ccc(CN2CCC(CNC(=O)NC3CCCCC3)CC2)cc1", "hERG current change (%, negative = inhibition) at 10uM": -67.7}, {"smiles": "C[C@H](N)C(=O)N1CCC(C(=O)N[C@@H](Cc2ccccc2)C(=O)Nc2ccc(F)cc2)CC1", "hERG current change (%, negative = inhibition) at 10uM": -5.88}, {"smiles": "COc1cc(CN2CCN(c3cccc(C)c3C)CC2)cc(OC)c1O", "hERG current change (%, negative = inhibition) at 10uM": -45.4}, {"smiles": "N#Cc1ccc(NC(=O)COC(=O)CCNS(=O)(=O)c2ccccc2)cc1", "hERG current change (%, negative = inhibition) at 10uM": -34.4}, {"smiles": "Cc1nc(-c2cccc(S(=O)(=O)N3CCC(C)CC3)c2)cs1", "hERG current change (%, negative = inhibition) at 10uM": -13.4}, {"smiles": "Cc1ccc(C(=O)C2CCN(CC(=O)N3CCN(c4ccc(F)cc4)CC3)CC2)cc1", "hERG current change (%, negative = inhibition) at 10uM": -73.7}, {"smiles": "COc1ccc(CCNS(=O)(=O)c2ccc(-n3cnnn3)cc2)cc1OC", "hERG current change (%, negative = inhibition) at 10uM": -26}, {"smiles": "Cc1ccc(CN(C(=O)c2cccs2)C2CCS(=O)(=O)C2)cc1", "note": "(stereo not drawn)", "hERG current change (%, negative = inhibition) at 10uM": -46.5}, {"smiles": "CCCCNC(=O)C1CCN(S(=O)(=O)c2ccc3c(c2)CC(C)N3C(=O)C2CC2)CC1", "note": "(stereo not drawn)", "hERG current change (%, negative = inhibition) at 10uM": 1.16}, {"smiles": "Cc1cccn2c(=O)c3cc(C(=O)NCc4ccco4)c(=N)n(CCc4ccccc4)c3nc12", "hERG current change (%, negative = inhibition) at 10uM": -76.5}, {"smiles": "CCn1cc(CN2CCCC(C(=O)Nc3ccc(-c4nc5ccccc5[nH]4)cc3)C2)c(C)n1", "note": "(stereo not drawn)", "hERG current change (%, negative = inhibition) at 10uM": -21}, {"smiles": "O=C(C1CCCN(S(=O)(=O)c2ccc(Br)s2)C1)N1CCCCCC1", "note": "(stereo not drawn)", "hERG current change (%, negative = inhibition) at 10uM": -11.8}, {"smiles": "CC(CNC(=O)C(C)C)NC(=O)C(C)C", "note": "(stereo not drawn)", "hERG current change (%, negative = inhibition) at 10uM": 7.92}, {"smiles": "Cc1ccc(-c2c[n+](CC(=O)c3cccs3)c3n2CCC3)cc1.[Br-]", "hERG current change (%, negative = inhibition) at 10uM": 5.08}, {"smiles": "NS(=O)(=O)c1ccc(NCCCn2ccnc2)c([N+](=O)[O-])c1", "hERG current change (%, negative = inhibition) at 10uM": 8.43}]}]}
